Shown are actives, neighbours in structure and some others; about 27% of the full set was active somewhere.
CYP2C9 act: CYP2C9 (human) activation; 96,000 tested, 1.4% active; AID 1024; activation factor at 5 µM; recombinant CYP2C9, luciferin-H conversion, luminescence; active compounds read high; factor 1 = untreated enzyme, 0 = blocked; P11712;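 active = activation factor of 2 or more for CYP2C9 at a 5 µM dose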;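 also: 0 = sulfaphenazole-blocked wells and 1 = vehicle-only wells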
CYP2C19 inh: blocks human cytochrome P450 2C19; CYP2C19 Supersomes, luciferin-H EGE luminescence, 30 min; AID 778; inhibition, % at 5 µM; P33261; 96,000 tested, 21% active;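 active = CYP2C19 inhibition above a set limit at 5 µM in the primary screen, cut at about 50% in these data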;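 also: plate controls were negative control wells for no effect and 2.5 mM tranylcypromine positive control for full effect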
CYP2C9 inhib: inhibitors of human CYP2C9 | inhibition, % at 5 µM | AID 777 | P11712 | 96,000 tested, 20% active | CYP2C9 Supersomes, luciferin-H conversion, luminescence;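 active = blocking of liver enzyme CYP2C9 beyond about 50% at 5 µM, limit read from the data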
EphB4 ephrin blk: blocks human EphB4 binding to ephrin-B2; EphB4 LBD / TNYL-RAW-Alexa532 peptide, fluorescence polarization; inhibition, % at 7 µM; 97,000 tested, 0.15% active; AID 720;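 active = inhibition above the screen-wide mean inhibition plus 3 SD, cut at about 15% in these data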;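 also: 0% = DMSO wells and 100% = excess unlabeled TNYL-RAW peptide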
Target sequence (P54760 whole entry, looked up, the tested form may be a part): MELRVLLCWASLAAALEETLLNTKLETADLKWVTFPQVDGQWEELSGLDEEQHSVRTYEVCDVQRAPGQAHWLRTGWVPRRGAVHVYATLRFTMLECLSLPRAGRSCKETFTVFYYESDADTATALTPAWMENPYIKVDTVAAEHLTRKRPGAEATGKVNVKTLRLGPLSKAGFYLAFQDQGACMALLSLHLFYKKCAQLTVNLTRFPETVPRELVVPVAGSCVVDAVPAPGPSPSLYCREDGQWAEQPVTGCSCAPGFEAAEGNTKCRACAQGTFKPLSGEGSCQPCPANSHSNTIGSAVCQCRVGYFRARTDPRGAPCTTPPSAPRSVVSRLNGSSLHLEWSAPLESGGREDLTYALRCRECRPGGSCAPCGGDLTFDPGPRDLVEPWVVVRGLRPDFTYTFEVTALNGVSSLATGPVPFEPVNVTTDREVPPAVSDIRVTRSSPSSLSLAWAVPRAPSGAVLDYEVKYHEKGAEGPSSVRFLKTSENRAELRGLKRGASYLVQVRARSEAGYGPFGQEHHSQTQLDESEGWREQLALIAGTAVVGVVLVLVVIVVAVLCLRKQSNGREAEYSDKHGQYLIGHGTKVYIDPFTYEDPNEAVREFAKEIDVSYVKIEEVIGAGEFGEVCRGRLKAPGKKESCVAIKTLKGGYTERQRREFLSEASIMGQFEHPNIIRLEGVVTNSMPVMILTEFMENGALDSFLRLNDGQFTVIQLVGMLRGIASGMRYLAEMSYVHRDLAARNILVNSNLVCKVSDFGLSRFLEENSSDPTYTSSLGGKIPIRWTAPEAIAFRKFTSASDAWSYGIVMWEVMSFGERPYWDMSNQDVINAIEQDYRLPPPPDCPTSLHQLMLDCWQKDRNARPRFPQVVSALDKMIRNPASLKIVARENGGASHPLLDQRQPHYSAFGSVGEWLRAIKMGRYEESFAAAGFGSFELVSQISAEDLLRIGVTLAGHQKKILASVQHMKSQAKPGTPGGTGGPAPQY
CYP2C19 activ: cytochrome P450 2C19 (human) activation; recombinant CYP2C19, luciferin-H EGE luminescence; active compounds read high; 0 = fully inhibited enzyme, 1 = untreated enzyme; 96,000 tested, under 10 active; activation factor at 5 µM;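 active = activation factor of at least 2 at 5 µM in the primary screen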;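 also: 0 = wells with 2.5 mM tranylcypromine and 1 = vehicle-only wells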
* marks the source's active call; other numbers are inactive results.

For CCOc1cc(/C=N/NC(=O)CNc2cccc(C)c2)ccc1OC(=O)c1ccccc1 the results were CYP2C9 act 0.6, CYP2C19 inh 13.1, CYP2C9 inhib 40.3, EphB4 ephrin blk 7.7 and CYP2C19 activ 0.9.
`O=C(c1cccc(Br)c1)N1CCN(C(=O)c2cccc(Br)c2)CC1` gave EphB4 ephrin blk -6.9.
`CCOc1cccc(NC(=O)C2CC(=O)N(C)C(=Nc3cccc(F)c3)S2)c1` (stereo not given) gave CYP2C9 act 0.3, CYP2C19 inh 51.2*, CYP2C9 inhib 75.0*, EphB4 ephrin blk -1.9 and CYP2C19 activ 0.5.
`CCOc1cc(S(=O)(=O)n2cc(-c3ccc(F)cc3)c(N)n2)cc(OCC)c1OCC` gave CYP2C9 act 0.3, CYP2C19 inh 25.7, CYP2C9 inhib 75.0*, EphB4 ephrin blk -9.0 and CYP2C19 activ 0.7.
For Cc1ccc(-n2ccc(=O)c(-c3ccnc(SCc4cccc(Cl)c4)n3)n2)cc1 the results were CYP2C9 act 0.4, CYP2C19 inh 20.4, CYP2C9 inhib 55.7*, EphB4 ephrin blk -2.6 and CYP2C19 activ 0.8.
`CCCCCc1nc2ccccc2c(=O)n1N` gave CYP2C9 act 0.7, CYP2C19 inh 59.7*, CYP2C9 inhib 31.2, EphB4 ephrin blk -6.9 and CYP2C19 activ 0.4.
`CC(C)Sc1nc(N2CCOCC2)c2c3c(sc2n1)COC(C)(C)C3` gave CYP2C9 act 0.4, CYP2C19 inh 36.3, CYP2C9 inhib 57.6*, EphB4 ephrin blk -3.0 and CYP2C19 activ 0.6.
Screening Cc1onc(-c2ccccc2Cl)c1C(=O)Nc1ccccc1 returned EphB4 ephrin blk -6.4.
Screening O=C(NCCC1=CCCCC1)C1CCCN(S(=O)(=O)c2cnc[nH]2)C1 (stereo not given) returned CYP2C9 act 0.3, CYP2C19 inh 95.8*, CYP2C9 inhib 66.2*, EphB4 ephrin blk 3.3 and CYP2C19 activ 0.
Screening COc1ccc(S(=O)(=O)N(CC(=O)NC2CC2)c2ccc(C)cc2)cc1OC returned CYP2C9 act 0.9, CYP2C19 inh 99.1*, CYP2C9 inhib 13.2, EphB4 ephrin blk -10.2 and CYP2C19 activ 0.
For CN(C)c1cccc(-c2nnc(SCCCC#N)o2)c1 the results were CYP2C9 act 1.1, CYP2C19 inh 12.8, CYP2C9 inhib -9.0, EphB4 ephrin blk -2.3 and CYP2C19 activ 0.9.
Screening CCOc1ccc(NC(=O)CNC(=O)c2cn(-c3ccccc3OC)c(=O)c3ccccc23)cc1 returned CYP2C9 act 0.1, CYP2C19 inh 85.8*, CYP2C9 inhib 87.8*, EphB4 ephrin blk -1.1 and CYP2C19 activ 0.1.
For Cc1ccc(NCc2cccnc2)cc1 the results were CYP2C9 act 0.6, CYP2C19 inh 53.9*, CYP2C9 inhib 37.9, EphB4 ephrin blk -2.4 and CYP2C19 activ 0.5.
For COc1cccc(C2C(C#N)=C(N)Oc3cc(C)n(Cc4ccco4)c(=O)c32)c1 (stereo not given) the results were CYP2C9 act 0.7, CYP2C19 inh 48.0, CYP2C9 inhib 30.8, EphB4 ephrin blk -2.8 and CYP2C19 activ 0.5.
For Cc1ccc(N2C(=O)C(Cl)=C(N3CCN(C)CC3)C2=O)c(C)c1 the results were EphB4 ephrin blk 1.8.
COCCNC(=O)c1cc2sc3ccccc3c2s1 was read as CYP2C9 act 1.3, CYP2C19 inh 6.2, CYP2C9 inhib -25.5, EphB4 ephrin blk -2.2 and CYP2C19 activ 0.9.
CCOC(=O)Cc1csc(NC(=O)c2sc3nc4c(C)cc(C)cc4cc3c2N)n1 was read as CYP2C9 act 0.4, CYP2C19 inh 28.2, CYP2C9 inhib 58.8*, EphB4 ephrin blk -2.4 and CYP2C19 activ 0.7.
`CCOc1cc(C(c2c(C)[nH][nH]c2=O)c2c(C)[nH][nH]c2=O)ccc1OCc1ccc([N+](=O)[O-])cc1` gave CYP2C9 act 0.7, CYP2C19 inh 60.0*, CYP2C9 inhib 33.5, EphB4 ephrin blk 1.6 and CYP2C19 activ 0.4.
Screening CCN(CC)S(=O)(=O)c1cccc(-c2nnc(SCC(=O)NCCC3=CCCCC3)n2N)c1 returned CYP2C9 act 0.6, CYP2C19 inh 17.7, CYP2C9 inhib 38.2, EphB4 ephrin blk 0.1 and CYP2C19 activ 0.8.
`c1ccc(-c2noc(-c3cccnc3)n2)cc1` gave CYP2C9 act 1, CYP2C19 inh 13.3, CYP2C9 inhib 4.1, EphB4 ephrin blk -1.2 and CYP2C19 activ 0.9.
Screening COc1ccc(OCCCC(=O)NCc2ccco2)cc1 returned CYP2C9 act 0.9, CYP2C19 inh 19.6, CYP2C9 inhib 10.5, EphB4 ephrin blk -5.5 and CYP2C19 activ 0.8.
For CCCC(=O)c1c[nH]c(C(=O)NCc2ccco2)c1 the results were CYP2C9 act 1, CYP2C19 inh 11.4, CYP2C9 inhib 4.3, EphB4 ephrin blk -2.6 and CYP2C19 activ 0.9.
Screening CC(C)c1nnc(SCC(=O)Nc2ccc3c(c2)OCO3)n1C returned EphB4 ephrin blk 1.4.
`COc1ccc(N2C(=O)C(Cl)=C(N(CCO)Cc3ccccc3)C2=O)cc1` gave CYP2C9 act 0, CYP2C19 inh 96.9*, CYP2C9 inhib 97.5*, EphB4 ephrin blk 0.2 and CYP2C19 activ 0.
Screening Cc1cc(C)n2nc(SCc3nnc(SCc4ccccc4C)s3)nc2n1 returned CYP2C9 act 1, CYP2C19 inh 77.1*, CYP2C9 inhib 0.3, EphB4 ephrin blk 8.8 and CYP2C19 activ 0.2.
CCOc1ccccc1NC(=O)CN(c1nccs1)S(=O)(=O)c1ccc(N)cc1 was read as CYP2C9 act 0.7, CYP2C19 inh -10.7, CYP2C9 inhib 25.1, EphB4 ephrin blk 7.2 and CYP2C19 activ 1.1.
`COc1ccc(N(CC(=O)N2c3ccccc3CC2C)S(=O)(=O)c2c(C)nn(C)c2C)cc1` (stereo not given) gave CYP2C9 act 0.2, CYP2C19 inh 79.8*, CYP2C9 inhib 77.3*, EphB4 ephrin blk -5.3 and CYP2C19 activ 0.2.
For COc1ccc(-c2nc3ccccc3[nH]2)cc1 the results were CYP2C9 act 0.6, CYP2C19 inh 64.6*, CYP2C9 inhib 35.1, EphB4 ephrin blk 0.3 and CYP2C19 activ 0.4.
CCOC(=O)c1ccc(NC(=O)CC2SC(=NC)N(C)C2=O)cc1 (stereo not given) was read as CYP2C9 act 0.9, CYP2C19 inh 26.9, CYP2C9 inhib 14.7, EphB4 ephrin blk 11.0 and CYP2C19 activ 0.7.
Screening CCOC(=O)c1ccc(NC(=O)CSc2nnc(C3CC3)n2C)cc1 returned EphB4 ephrin blk -0.5.
Screening COc1cc(-c2nn3c(C4CCCCC4)nnc3s2)cc(OC)c1OC returned CYP2C9 act 0.2, CYP2C19 inh 21.6, CYP2C9 inhib 83.7*, EphB4 ephrin blk -2.2 and CYP2C19 activ 0.8.
